PTHR1 ag: PTHR1 (human) receptor agonism | Q03431 | HEK293 GP2 PTHR1 cells, GloSensor cAMP luminescence, 1 h | Potency, µM (titrated, usually from 115 µM), for the others: at the top dose activation, most hits filed as activators | 0.075% of 410,000 active | AID 743266; also: potency is read from the fitted curve at half-maximal effect; nearly all actives have a fitted effect of over 55% in size
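HEK-293-derived GP2 cells expressing PTHR1 and a GloSensor cAMP reporter, 3,000/well, plated overnight, given luciferin plus IBMX (each 0.5 mM as added) for 1 h at 37 °C, then compound for 1 h at 37 °C. Luminescence was read after 15 min at room temperature.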
TRPML1 agonist: activates the human TRPML1 channel; activation, % (concentration not given with the values); Q9GZU1; TRPML1-expressing cells, Ca2+ dye fluorescence, FDSS; 0.12% of 410,000 active; in the data active = activation above about 50%; inconclusive = mostly about 30% to 49%; also: 0% is about no effect
Target sequence (Q9GZU1 whole entry, looked up): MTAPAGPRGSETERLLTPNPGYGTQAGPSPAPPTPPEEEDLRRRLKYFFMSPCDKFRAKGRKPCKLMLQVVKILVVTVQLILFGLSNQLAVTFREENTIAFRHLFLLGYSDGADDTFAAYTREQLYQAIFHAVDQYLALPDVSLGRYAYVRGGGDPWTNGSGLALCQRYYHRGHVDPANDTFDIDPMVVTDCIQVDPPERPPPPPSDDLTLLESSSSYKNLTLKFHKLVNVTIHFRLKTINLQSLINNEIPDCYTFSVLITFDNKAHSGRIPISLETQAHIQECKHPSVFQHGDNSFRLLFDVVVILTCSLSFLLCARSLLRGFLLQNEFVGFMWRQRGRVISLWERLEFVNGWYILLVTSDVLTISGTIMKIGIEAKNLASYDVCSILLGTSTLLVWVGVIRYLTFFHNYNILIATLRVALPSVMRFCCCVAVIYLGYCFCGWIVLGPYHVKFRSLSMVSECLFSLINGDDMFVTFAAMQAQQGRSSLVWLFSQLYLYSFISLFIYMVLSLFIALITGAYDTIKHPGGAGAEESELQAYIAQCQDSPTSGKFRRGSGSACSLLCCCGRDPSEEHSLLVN
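Tet-induced TRPML1-DL cells, 1,500 per well, cultured overnight, were loaded with a no-wash Ca2+ dye for 45–90 min. Calcium fluorescence was recorded on the FDSS for 110 s after compound addition, before the EC80 agonist (4 uM 54-4) was added.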
TRPML1 inh: blocks the human TRPML1 channel; TRPML1-inducible cells, Ca2+ dye fluorescence, FDSS; hits give low values; inhibition of EC80 agonist-evoked calcium signal; activity change, negative = inhibition, % (no concentration beside the values); 0.02% of 390,000 active; in the data active = activity change below about -50%; inconclusive = between about -30% and that limit;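 also: stimulus is agonist 54-4 at its EC80 concentration; % is scaled to controls: 0 for no effect and ±100 for the full control effect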
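Tet-induced TRPML1-DL cells loaded with Ca8 no-wash calcium dye were read kinetically on FDSS. Compound addition was followed by EC80 agonist 54-4 (4 uM final); inhibition was read over 110 s.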
TRHR agonist: activates the human TRH receptor | activation, % at 2 µM | AID 493084 | TRHR cells, calcium flux fluo-8, FDSS agonist mode | 0.18% of 360,000 active; in the data active = activation above about 30%; also: 0% is about no effect
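Fluo-8-loaded TRHR cells; 10 s baseline, compound added, kinetic Ca2+ fluorescence read 1/s, agonist mode.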
HEK293 tox: cytotoxic in the GLP-1 receptor inverse agonist counter-screen. HEK293 cAMP-luciferase reporter cells, luminescence, 24 h. Potency, µM (series often up to 38.3 µM), for the others: at the highest dose activity change, negative = inhibition, hits mostly inhibitors. 0.13% of 410,000 active;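 also: loss of luciferase light is scored as toxicity; potency is read from the fitted curve at half-maximal effect; % is scaled to controls: 0 for no effect and ±100 for the full control effect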
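Compound-treated cells are incubated 24 hr at 37 deg C under 5% CO2 after a 12 hour attachment period, then luciferase detection reagent is added and luminescence is measured following 12 min at room temperature; lowered signal indicates toxicity.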
TRHR PAM: allosteric enhancers of human TRH receptor; P34981; TRHR cells, fluo-8 calcium fluorescence, EC20 TRH enhancement; enhancement, % at 2 µM; 0.66% of 360,000 active; AID 493056; in the data active = enhancement above about 30%; also: 0% is about no effect
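Enhancer read-out: after compound pinning and an initial kinetic agonist-mode read, an EC20 of TRH (10 nM final) was injected and fluo-8 calcium signal (Ex 480/Em 530) followed at 1 s/cycle for 100 cycles in TRHR-expressing cells.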
Starred values were filed as active, the others as inactive; i = inactive; u = inconclusive; x = no result given; [ ] = another dose, or the depositor's remark. A selection: hits, their analogues and other compounds. The true share with any hit is near 0.93%. Unless noted, calls follow the shape of the dose curve; as a rule, active = well fitted curve in the direction sought with a large enough effect; inconclusive = small, poorly fitted or top-dose-only effect, or another doubt; inactive = no such curve, though single readings can be large; an effect the other way counts as inactive or inconclusive.

SMILES	PTHR1 ag	TRPML1 agonist	TRPML1 inh	TRHR agonist	HEK293 tox	TRHR PAM
O=C(NC1CCN(Cc2ccccc2)CC1)c1cccc(S(=O)(=O)Nc2ccc(F)cc2)c1	-21.0%	0.5	-10.9	0.8	11.2µM*	10.1
COC(=O)N/N=C(/c1ccccc1)C1CCCCC1	x	x	x	0.5	x	4.3
COc1ccc(C2C(C(=O)c3ccco3)=C(O)C(=O)N2c2nnc(C)s2)cc1 (centres undefined)	-1.3%	5.4	4.0	-0.7	8.8%	5.4
C#CCOCCOCCOCCNc1nc(N2CCN(C(=O)[C@H](CCCCN)n3cc([C@@H](N)C(C)CC)nn3)CC2)nc(N2CCN(C(=O)[C@H](CCCCN)n3cc([C@@H](N)CO)nn3)CC2)n1 (some centres undefined)	x	x	x	0.4	x	36.6*
COCCCn1c(=S)[nH]c2c(sc3ccccc32)c1=O	-6.6%	0.0	-8.7	0.3	-5.1%	31.7*
Cc1ccc(C(=O)NCC(c2ccco2)N2CCc3ccccc32)cc1C (centres undefined)	i	-0.1	11.1	1.0	12.2%	-6.6
CCOC(=O)CCC(NC(=O)CCC(=O)NC(CCC(=O)OCC)C(=O)OCC)C(=O)OCC (centres undefined)	-20.1%	0.6	2.1	1.0	8.1%	30.6*
CCC(C)(C)NC(=O)C(c1cccs1)N(CC1CCCO1)C(=O)Cn1nnc2ccccc21 (centres undefined)	6.9%[57.5 µM]	1.2	10.7	-0.8	-12.5%	37.5*
C=CC(=O)N1CCC[C@@H](n2nc(-c3ccc(Oc4ccccc4)cc3)c3c(N)ncnc32)C1	x	1.3	x	x	x	x
COc1cc(OC)c(CN2CCC(Cc3ccccc3)CC2)cc1Br	i	1.4	-6.5	1.6	-16.0%	3.4
COC(=O)c1cc2c(=O)c3ccccc3oc2nc1/C=C/N(C)C	i	-0.4	1.2	35.4*	32.6%	-1.8
O=C(COc1cc2oc(=O)c3c(c2cc1Cl)CCC3)NCc1ccccn1	-10.7%	-0.4	-5.1	0.8	17.3%	-1.0
O=c1oc2ccccc2cc1-c1nc(-c2ccccc2)no1	-2.6%[57.5 µM]	-1.1	-4.3	-0.2	-8.4%	-2.6
O=[N+]([O-])c1cccc(CP(=O)(c2ccccc2)c2ccccc2)c1	-16.6%	-0.8	14.0	-4.1	-17.9%	1.0
CCOC(=O)N1CCN(/[N+]([O-])=N/OCOC)CC1	x	0.8	-6.7	x	x	x
COc1ccc(CCNC(=O)C(=O)NCC(c2ccco2)S(=O)(=O)c2ccc(F)cc2)cc1 (centres undefined)	-42.5%	0.5	11.0	-0.2	-5.9%	36.1*
Cc1ccccc1-n1sc2cc(F)ccc2c1=O	-29.3%	5.3	-9.8	2.5	4.47µM*	-9.3
Cc1cc(C)nc(/N=C(\N)Nc2cccc(OCc3ccccc3)c2)n1	-29.2%	u	19.4	24.8	u	-19.8
CC1(C)OC(=O)C(=CNc2ncccn2)C(=O)O1	i	0.6	-9.5	0.9	-8.0%	5.1
COc1ccc(C2C3C=CCCC3(C)C(=O)N2Cc2ccccc2)cc1Cl (centres undefined)	x	3.7	67.3	x	x	x
COc1cc(NC(=O)C(OC(=O)CNC(=O)c2ccccc2)c2ccccc2)c(OC)cc1Cl (centres undefined)	x	x	x	0.2	x	-0.9
CCOC(=O)c1c(C)oc2nc(C)nc(NCc3ccccc3OC)c12	-5.9%	0.2	26.4	0.1	7.9%	-12.5
CC(=O)Nc1ccc(N=Cc2c(O)c3ccccc3oc2=O)cc1	i	x	x	-0.1	12.4%	-2.3
CN(CC(=O)Nc1cccc(F)c1)C(=O)c1ccc(-c2cccc(C(F)(F)F)c2)o1	-5.6%	0.5	-9.7	-0.3	-8.5%	9.1
CN(C)c1ccc(N=Nc2ccc(C(=O)O)cc2)cc1	-22.7%	0.0	-2.5	-0.2	u	-2.9
SMILES	PTHR1 ag	TRPML1 agonist	TRPML1 inh	TRHR agonist	HEK293 tox	TRHR PAM
CN(C)c1ccc(/C=C/c2ccc3ccccc3[n+]2[O-])cc1	x	107.3*	x	x	x	x
CCC/C(=N\NC(=O)c1csc(C)c1C)c1cccs1	-16.3%[57.5 µM]	0.9	-13.2	-0.5	3.7%	35.3*
CC(C)Cc1nn2c(=O)cc(COC(=O)c3ccccc3NC(=O)c3cccs3)nc2s1	i	2.4	-12.5	0.9	4.0%	-4.8
CN(C(=O)COc1ccccc1C(=O)Nc1ccccc1)c1ccccc1	x	0.3	x	x	x	x
C=C(c1nc2ccccc2s1)C1Cc2cccc3c2N(CCC3)C1 (centres undefined)	x	-0.8	x	x	x	x
Cc1cc2oc(C(=O)Nc3ccc(S(=O)(=O)N(C)Cc4ccccc4)cc3)cc(=O)c2cc1C	-5.7%	0.5	-10.5	0.1	9.1%	30.9*
COc1ccc(OC)c(/C=C/c2cc3ccccc3cn2)c1	x	-0.6	x	x	x	x
Cc1ccc(S(=O)(=O)Oc2ccccc2-c2ccccc2)cc1	i	99.6*	-23.7	x	-24.8%	x
CCN(Cc1cccc(S(=O)(=O)O)c1)c1ccc(C(=C2C=CC(=[N+](CC)Cc3cccc(S(=O)(=O)O)c3)C=C2)c2ccc(O)cc2S(=O)(=O)O)cc1	x	-1.0	x	x	x	x
CN(C)c1ccc(/C=C/C(=O)c2c(O)c3ccccc3oc2=O)cc1	-3.7%	0.2	u	38.4*	240.0%	9.0
O=[N+]([O-])c1ccc(/C=N/Nc2ncccc2[N+](=O)[O-])s1	-18.2%	-0.3	-6.0	x	1.12µM*	x
CCN(CC)c1ccc(/C=C(\C#N)c2nc(-c3cccs3)c(NC(C)=O)s2)cc1	x	x	x	63.5*	x	8.8
Cc1ccc(NC(=O)Cn2cc(S(=O)(=O)N3CCCC3)c(S(=O)(=O)N3CCCC3)c2)cc1F	i	1.5	32.8	1.3	25.5%	32.0*
Cc1ccc(N=C(NO)c2cnccc2C(F)(F)F)c(C)c1	i	0.1	-3.6	-0.3	1.6%	32.0*
Cc1ccc2[nH]c(O)c(N=NC(=O)CCc3ccccc3)c2c1Br	i	0.1	3.2	1.0	17.9%	32.1*
CC(=O)Nc1ccc(-c2nnc(SCc3ccccc3)n2C)cc1	x	-0.1	x	x	x	x
CC(c1ccccc1)N1C(=O)c2cccnc2C1=O (centres undefined)	-35.6%	-0.1	11.4	-0.2	2.3%	-1.8
CCN(CC)c1ccc(/C=C/c2nccc3ccccc23)cc1	x	63.6*	x	x	x	x
O=C(CNC(=O)c1ccccc1)N[C@H](C(=O)Nc1cc(C(F)(F)F)ccc1Cl)c1ccccc1	x	x	x	-1.1	x	-1.9
Cc1ccc(-c2nc3cccc(C)n3c2Nc2ccc(F)cc2)o1	x	-0.6	x	x	x	x
C=C(C)C1CC=C(C)/C(=N/NC(=O)c2cccc([N+](=O)[O-])c2)C1 (centres undefined)	-49.9%	1.1	-12.4	-0.5	-10.8%	36.6*
COc1ccc(N/N=C(/N=Nc2nc(C)cc(=O)[nH]2)c2ccccc2)cc1	i	-0.3	5.1	-0.7	3.98µM*	4.0

High-throughput results deposited in PubChem BioAssay by National Center for Advancing Translational Sciences (NCATS).
